From PubChem BioAssay (NCI)
This is part of a sample that, as a whole, favours compounds with a hit. Of some 83,000 tested, about 20% had one in any assay.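 Values shown are percent growth following 48 h exposure of cells in 96-well plates to a single concentration of compound; below 10 was considered active.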 A number with no mark means an inactive call. The source made the active and inactive calls.

Legend:
Assay in all cases: NCI-60 one-dose screen, 48 h (100 = growth as untreated, 0 = no growth, -100 = all killed)
HCT-15 colon = details: 10 µM unless noted
HT29 colon = details: 10 µM unless noted
SNB-75 CNS = details: 10 µM unless noted
SNB-19 CNS = details: 10 µM unless noted
U251 CNS = details: 10 µM unless noted
PC-3 prostate = details: 10 µM unless noted
SK-MEL-5 melanoma = details: 10 µM unless noted
UACC-62 melanoma = details: 10 µM unless noted
LOX IMVI melanoma = details: 10 µM unless noted
SK-MEL-28 melanoma = details: 10 µM unless noted
EKVX NSCLC = details: 10 µM unless noted
SN12C renal = details: 10 µM unless noted
TK-10 renal = details: 10 µM unless noted
ACHN renal = details: 10 µM unless noted
CAKI-1 renal = details: 10 µM unless noted
CCRF-CEM leukemia = details: 10 µM unless noted
MOLT-4 leukemia = details: 10 µM unless noted
SK-MEL-2 melanoma = details: 10 µM
UO-31 renal = details: 10 µM unless noted
A498 renal = details: 10 µM unless noted

Row | SMILES | growth (HCT-15 colon) | growth (HT29 colon) | growth (SNB-75 CNS) | growth (SNB-19 CNS) | growth (U251 CNS) | growth (PC-3 prostate) | growth (SK-MEL-5 melanoma) | growth (UACC-62 melanoma) | growth (LOX IMVI melanoma) | growth (SK-MEL-28 melanoma) | growth (EKVX NSCLC) | growth (SN12C renal) | growth (TK-10 renal) | growth (ACHN renal) | growth (CAKI-1 renal) | growth (CCRF-CEM leukemia) | growth (MOLT-4 leukemia) | growth (SK-MEL-2 melanoma) | growth (UO-31 renal) | growth (A498 renal)
1 | N#Cc1c(NC(=O)c2cccs2)[n+]([O-])c2ccc(F)cc2[n+]1[O-] | 74.6% | 97.6% | 81.1% | 98% | 93.2% | 77.3% | 2.84% (active) | 83.2% | 89.9% | 112% | 86.4% | 98.3% | 117% | 89% | 90.7% | 77.7% | 90.2% |  |  | 
2 | Cc1sc2c(c1C)c(=O)nc1c(-c3nc4ccccc4s3)n[nH]n12 | 100% | 101% | 95.3% | 101% | 98% | 78.7% | 96.7% | 88.4% | 93.3% |  | 81.9% | 96.7% | 140% | 101% |  | 89.2% | 94.5% | 95.2% | 73.7% | 101%
3 | Cc1ccc(NC(=O)c2ccc(CN3CC[C@H](N(C)C)C3)c(C(F)(F)F)c2)cc1Nc1nccc(-c2cncnc2)n1 | 8.37% (active) | -47.3% (active) | -85.9% (active) | 19.6% | -36% (active) | 10.9% | -96.6% (active) | -63.5% (active) | -72.7% (active) |  | 15.3% | -32.6% (active) | -30.1% (active) | 1.22% (active) | 6.85% (active) | 4.61% (active) | -4.64% (active) |  | -61.3% (active) | -59.9% (active)
4 | COc1ccc(C2OC(c3cc(-c4cc5ccccc5o4)nn3-c3ccccc3)=NN2C(C)=O)cc1 (stereo not drawn) | 97.2% | 93.3% | 87.5% | 91.3% | 96.2% | 88.9% | 8.69% (active) | 86.9% | 85.5% | 109% | 94.5% | 93.2% | 111% | 99.3% | 100% | 95.5% | 83% |  |  | 
5 | N#CC(C#N)=NO | 104% | 91.7% | 89.1% | 102% | 95.2% | 71.8% | 108% | 102% | 95.8% |  | 92.4% | 106% | 93.9% | 98.4% |  | 87% | 99.8% | 100% | 98.6% | 102%
6 | COc1ccc(CCCc2c3[n+](cc4c(OC)c(OC)ccc24)CCc2cc4c(cc2-3)OCO4)cc1 | 102% | 47.2% | 88.3% | 60.4% | 40.8% | 58.2% | 39% | 49.7% | 57.8% |  | 78.3% | 69% | 66.4% | 96.2% | 98.3% | 64.7% | 76.8% | 60.1% | 93.2% | 
7 | COCCOc1cnc2ccn([C@H](C)c3nnc4c(F)cc(-c5cnn(C)c5)cn34)c(=O)c2c1 | 95.5% | 104% | 93.2% | 73.9% | 92.2% | 78.7% | 47.5% | 20.7% | 61.5% | 44% | 96% | 86.3% | 105% |  | 65.2% | 70.6% | 78.7% |  | 60% | 35.9%
8 | COc1cnc2c(c1)C(=O)c1c-2n(CCCN2CCOCC2)c(=O)c2cc(Cl)ccc12 | 43.9% | 8.04% (active) | 45.9% | 28.6% | 8.25% (active) | 32% | -9.63% (active) | 4.37% (active) | -36.6% (active) |  | 54.2% | 21.6% | 83.1% | 6.75% (active) | 18.3% | 1.33% (active) | -17.8% (active) | 92.1% | 13.8% | -2.15% (active)
9 | Cc1nc(-c2cn3c(n2)-c2ccc(-c4cnn(C(C)(C)C(N)=O)c4)cc2OCC3)n(C(C)C)n1 | 30.8% | 10.5% | -5.53% (active) | 30.8% | 23.5% | 23.5% | 8.62% (active) | -22.6% (active) |  | 9.16% (active) | 36.1% | 25.7% | 8.61% (active) | 15.9% | 21.1% | 26.4% | 15.2% |  | 5.32% (active) | -31.3% (active)
10 | C=C1C(=O)O[C@H]2[C@H]1CC/C(Cn1cc(-c3cc(C)c(C)cc3C)nn1)=C\CC[C@@]1(C)O[C@@H]21 | -82.6% (active) | -67.9% (active) | 29% | 41.8% | 12.8% | -69.7% (active) | 7.44% (active) | -82% (active) |  | -76.3% (active) | -79.9% (active) | -34.6% (active) | -98.9% (active) | -86.7% (active) | -93.7% (active) | -13.8% (active) | -19.2% (active) | -12.9% (active) | -98.3% (active) | 
11 | Cc1oc2c(C(=O)N/N=C\c3ccc(O)cc3O)c[nH]c2c1C | 9.44% (active) | 25.6% | 40.2% | 35.5% | 20.2% | 43.4% | 23.6% | 2.05% (active) |  | 32.1% | 26.6% | 44.5% | 6.21% (active) |  | 1.53% (active) | 23.9% | 8.56% (active) |  | -0.347% (active) | 44.6%
12 | CSc1nc2ncncc2[nH]1 | 101% | 99.4% | 86.7% | 100% | 101% | 106% | 101% | 104% |  | 75.1% | 91.2% | 91.4% | 102% | 104% | 621% | 97.7% | 95% |  | 90.7% | 78.2%
13 | COc1cc2c(cc1OCCCCCCN1CCN(c3ncnc4ccccc34)CC1)N=CC1CCCN1C2=O (stereo not drawn) | -2.53% (active) | 10.9% | -46.9% (active) | 17% | 0.0332% (active) | -23.1% (active) | -87.2% (active) | -95.8% (active) |  | -4.17% (active) | -8.7% (active) | -10.4% (active) | 1.29% (active) | 0.483% (active) | -19.6% (active) | -32.8% (active) | -32.1% (active) | 3.62% (active) |  | 
14 | O=C1CCC(=O)CC1 | 102% | 102% | 88.8% | 93.9% | 99.4% | 92.7% | 109% | 99% |  | 112% | 98.8% | 90% | 96.4% | 109% | 96.5% | 98.1% | 101% |  | 86.4% | 104%
15 | O=C(NOC[C@H](O)CO)c1ccc(F)c(F)c1Nc1ccc(I)cc1F | 53% | 7.15% (active) | 59.9% | 49.1% | 38.6% | 92.8% | 42.5% | -10.7% (active) |  | -2.06% (active) | 57.6% | 49.5% | 41.4% | 47.6% | 34.3% | 83.7% | 66.6% |  | 24.6% | -19.9% (active)
16 | O=C1NC(=O)/C(=C/c2ccc3nccc(-c4ccncc4)c3c2)S1 | -19.5% (active) | -51.4% (active) | -45.9% (active) | -26.6% (active) | -74.6% (active) | -24.5% (active) | -94.7% (active) | -74.2% (active) |  | -32.6% (active) | -16.9% (active) | -5.67% (active) | -68.8% (active) | -21.2% (active) | -40.2% (active) | 0.0384% (active) | -8.29% (active) |  | -37.7% (active) | -77.1% (active)
17 | COc1cc(Nc2ncc3c(n2)-c2ccc(Cl)cc2C(c2c(F)cccc2OC)=NC3)ccc1C(=O)O | 37.2% | 40.7% | 91.6% | 74.1% | 51.6% | 60.7% | 67.8% | 64.6% |  | 84.7% | 89.9% | 72.6% | 63.9% | 64.4% | 68.2% | 47.2% | 52.8% |  | 51.7% | 63.2%
